# Measurements taken from PubChem BioAssay (EPA / NIEHS).
# Results filed as inconclusive are left out. Activity calls are given as the source filed them. Rule for the calls: active = hit-call score of the fitted dose curve at least 0.9, where 1 is the maximum; inconclusive = response in the unintended direction; inactive = score below 0.9.
# Experiments:
# [1] = ACEA_AR_agonist_AUC_viability: ACEA Biosciences xCELLigence Real-Time Cell Analysis on Androgen Receptor Agonism for Viability (AID 2283775);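 for AC50: viability read 80 hours after compound addition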
# Method in brief: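 Read-out is area under the impedance curve at 80 h post-dose in 22Rv1 cells, with DMSO as baseline and signal loss taken as reduced viability. Compounds ran in duplicate from 100 uM final.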
# [2] = ACEA_ER_AUC_viability: ACEA Biosciences xCELLigence Real-Time Cell Analysis on Estrogen Receptor Agonism for Viability (AID 2283782);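 note: continuous compound exposure with impedance area under curve over 80 h; hit means loss of impedance signal meaning reduced cell growth or viability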
# Method in brief: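 T-47D; phenol red-free RPMI1640 + 10% CS-FBS; 8 conc., 1:4 serial, max 100 uM final, ≤0.5% DMSO; n = 2; continuous exposure; impedance monitored to 80 h post-dose; AUC vs DMSO.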
# [3] = ACEA_AR_antagonist_AUC_viability: ACEA Biosciences xCELLigence Real-Time Cell Analysis on Androgen Receptor Antagonism for Viability (AID 2283776);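 note: 22Rv1 human prostate cancer cells growing on impedance electrode plates; area under impedance growth curve at 80 h after dosing as viability; hits lower the growth signal relative to DMSO meaning cytotoxicity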
# Method in brief: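 Impedance read-out (RT-CES): area under growth curve at 80 h post-dose, loss of signal scored vs DMSO baseline. 22Rv1 cells; 8-pt 1:4 series, top 100 uM final, ≤0.5% DMSO; biological duplicate.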
# [4] = STM_H9_NormalizedViability: Cytotoxicity Assessment at 120 hours in the Stemina devTOX quickPredict H9 human embryonic stem cell (hESC)-based Assay (AID 2283784)
# Method in brief: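 Undifferentiated H9 hESCs kept pluripotent were exposed to compound, with media and chemical replaced every 24h. CellTiter-Fluor protease-substrate fluorescence was background-corrected and normalized per plate to the 0.1% DMSO vehicle; signal loss indicates reduced viability.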
# [5] = molecular target: AR (gene 367) (UniProt P10275); assay: ACEA_AR_antagonist_80hr: ACEA Biosciences xCELLigence Real-Time Cell Analysis on Androgen Receptor Antagonism for Proliferation (AID 2283787);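 note: 22Rv1 human prostate cancer cells with growth followed by electrical impedance; hits lower the impedance growth signal relative to DMSO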
# Chain of AR (gene 367) (P10275 whole entry, looked up): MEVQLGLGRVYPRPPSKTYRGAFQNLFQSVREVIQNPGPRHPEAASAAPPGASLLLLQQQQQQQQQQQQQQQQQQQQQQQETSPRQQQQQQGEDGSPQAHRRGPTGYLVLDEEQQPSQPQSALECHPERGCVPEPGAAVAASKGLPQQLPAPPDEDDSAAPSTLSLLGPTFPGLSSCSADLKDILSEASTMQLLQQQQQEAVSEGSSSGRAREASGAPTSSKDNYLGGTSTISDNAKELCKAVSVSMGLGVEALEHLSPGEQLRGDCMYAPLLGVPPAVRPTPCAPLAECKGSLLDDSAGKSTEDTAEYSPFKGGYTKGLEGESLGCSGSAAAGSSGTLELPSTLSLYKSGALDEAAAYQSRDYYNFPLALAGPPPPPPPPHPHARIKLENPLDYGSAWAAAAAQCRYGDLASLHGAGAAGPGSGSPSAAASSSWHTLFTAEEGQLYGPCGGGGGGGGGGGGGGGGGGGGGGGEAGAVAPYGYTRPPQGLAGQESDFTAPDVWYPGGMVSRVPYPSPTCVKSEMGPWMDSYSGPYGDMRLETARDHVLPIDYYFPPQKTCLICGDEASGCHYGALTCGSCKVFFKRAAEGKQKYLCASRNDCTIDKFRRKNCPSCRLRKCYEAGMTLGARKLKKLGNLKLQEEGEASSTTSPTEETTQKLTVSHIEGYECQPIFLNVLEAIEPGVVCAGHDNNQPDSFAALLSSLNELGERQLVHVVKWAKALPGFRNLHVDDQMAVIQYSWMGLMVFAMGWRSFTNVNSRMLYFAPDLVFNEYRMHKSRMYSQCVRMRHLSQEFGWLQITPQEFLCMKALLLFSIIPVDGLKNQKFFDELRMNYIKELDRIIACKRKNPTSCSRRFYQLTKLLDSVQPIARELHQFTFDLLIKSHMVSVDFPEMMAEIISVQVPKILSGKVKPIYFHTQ
# Method in brief: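 Growth-kinetic antagonist readout in 22Rv1 cells, taken 80 h after continuous compound exposure. Activity fitted as signal loss relative to DMSO negative control.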
# [6] = molecular target: AR (gene 367) (UniProt P10275); assay: ACEA_AR_agonist_80hr: ACEA Biosciences xCELLigence Real-Time Cell Analysis on Androgen Receptor Agonism for Proliferation (AID 2283783);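 note: hits increase impedance growth signal above DMSO baseline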
# Method in brief: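 Androgen-driven proliferation in 22Rv1 cells is tracked as electrical impedance, taken 80 h after continuous exposure to compound (eight concentrations, 1:4 steps, maximum 100 uM final). Activity is fitted in the positive direction with DMSO as baseline.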
# [7] = ATG_M_06_XSP2: Attagene TRANS-FACTORIAL Multi-Species (XSP2) HepG2 Assay for M06 Transcription Factor (Internal Marker) (AID 2283811);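 note: internal background marker reporter mRNA measured by RT-PCR and capillary electrophoresis; hits are increases in signal above the DMSO baseline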
# Method in brief: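 HepG2, multiplexed reporter transfection; 24 h dosing; AR stimulated with 3 nM 6-alpha-fluorotestosterone + 1.5 nM norgestrel; RNA → RT-PCR → 6-FAM primer extension → HpaI → CE. Positive direction vs DMSO.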
structure (smiles),measurement,setting,value
C=C(C)C1CC=C(C)CC1 (stereo not drawn),outcome,[1],inactive
same,outcome,[2],inactive
Fc1ccc(Br)cc1,outcome,[1],inactive
same,outcome,[2],inactive
CN(C)c1ccc2nc3ccc(=[N+](C)C)cc-3sc2c1,AC50,[1],20.4 µM (active)
same,AC50,[3],9.9 µM (active)
same,AC50,[2],16.5 µM (active)
same,AC50,[4],4.5 µM (active)
CC(=O)OCc1ccccc1,outcome,[1],inactive
same,outcome,[3],inactive
same,outcome,[2],inactive
same,outcome,[5],inactive
O=C(O)C1CCC(C(=O)O)CC1 (stereo not drawn),outcome,[1],inactive
same,outcome,[2],inactive
C=C1C[C@H]2[C@@H]3C=C(C)C4=CC(=O)CC[C@]4(C)[C@H]3CC[C@]2(C)[C@@]1(OC(C)=O)C(C)=O,outcome,[1],inactive
same,outcome,[3],inactive
same,outcome,[6],inactive
same,AC50,[5],0.152 µM (active)
Oc1ccc(-c2ccccc2)c(Cl)c1,outcome,[1],inactive
same,AC50,[3],0.598 µM (active)
same,AC50,[2],82.6 µM (active)
same,outcome,[6],inactive
same,AC50,[5],0.56 µM (active)
O=C(O)CCC(=O)O,outcome,[1],inactive
same,outcome,[2],inactive
COc1ccc(C(=O)c2ccccc2)c(O)c1,outcome,[1],inactive
same,outcome,[3],inactive
same,outcome,[4],inactive
same,outcome,[5],inactive
same,outcome,[7],inactive
CCCCC(CC)COC(=O)/C=C/c1ccc(OC)cc1 (stereo not drawn),outcome,[1],inactive
same,AC50,[2],40.1 µM (active)
CC(C)COC(=O)CC(C(=O)OCC(C)C)S(=O)(=O)O (stereo not drawn),outcome,[1],inactive
same,outcome,[2],inactive
N#Cc1ccc(C(c2ccc(C#N)cc2)n2cncn2)cc1,AC50,[1],4.94 µM (active)
same,outcome,[2],inactive
same,outcome,[5],inactive
O=C(OCc1ccccc1)c1ccc(O)cc1,outcome,[1],inactive
same,AC50,[2],82.6 µM (active)
CCCCCCCCCC[N+](C)(CCCCCCCCCC)CCC[Si](OC)(OC)OC,AC50,[1],5.04 µM (active)
same,AC50,[3],16.1 µM (active)
same,AC50,[2],17 µM (active)
C=C[Si](OCCOC)(OCCOC)OCCOC,outcome,[1],inactive
same,outcome,[2],inactive
CCCCCCCCCCCCCC(=O)OC(C)C,outcome,[1],inactive
same,outcome,[3],inactive
same,outcome,[2],inactive
same,outcome,[5],inactive
CCC[Si](OC)(OC)OC,outcome,[1],inactive
same,outcome,[3],inactive
same,outcome,[6],inactive
O=C(Oc1ccccc1)c1ccccc1O,outcome,[1],inactive
same,outcome,[2],inactive
